Results from PubChem BioAssay (Tox21).
Inconclusive results are not listed. Active and inactive are the calls of the source. Unless noted, calls come from the whole dose curve; as a rule, active = well fitted curve in the direction sought with a large enough effect in the repeat runs; inconclusive = weak or mixed curves; inactive = no such curve, though single readings can be large; an effect the other way counts as inactive or inconclusive.

Experiments:
[1] = qHTS assay to test for compound auto fluorescence at 535 nm (green) in HEK293 cells (AID 720680)
[2] = qHTS assay to test for compound auto fluorescence at 460 nm (blue) in HEK293 cell free culture (AID 720681)
Method in brief: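 Blue fluorescence (Ex 405/Em 460 nm, triamterene-equivalent) was read immediately after pin transfer of compound or DMSO into medium (DMEM, 10% FBS) without cells.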

[3] = qHTS assay to test for compound auto fluorescence at 535 nm (green) in HEK293 cell free culture (AID 720682)
Method in brief: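 Steps: dispense DMEM/10% FBS into empty wells; pin in compound or DMSO; measure fluorescence at 485/535 nm. Values are fluorescein equivalents.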

[4] = qHTS assay to test for compound auto fluorescence at 590 nm (red) in HEK293 cell free culture (AID 720683)
Method in brief: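 Red-channel autofluorescence of compounds in culture medium (DMEM, 10% FBS), no cells, measured at 540/590 nm. Rose Bengal sodium is the reference fluorophore for equivalence.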

[5] = qHTS assay to test for compound auto fluorescence at 590 nm (red) in HepG2 cell free culture (AID 720684)
Method in brief: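 No cells present: MEM + 10% FBS only. Compound pinned in, red label read (540/590 nm). Activity = fluorescence equivalent to Rose Bengal sodium.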

[6] = qHTS assay to test for compound auto fluorescence at 460 nm (blue) in HepG2 cell free culture (AID 720685)
Method in brief: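 Cell-free plates of MEM plus 10% FBS received 23 nL compound or DMSO vehicle; blue-channel (405/460 nm) intensity scored against triamterene as reference fluorophore.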

[7] = qHTS assay to test for compound auto fluorescence at 535 nm (green) in HepG2 cell free culture (AID 720686)
[8] = qHTS assay to test for compound auto fluorescence at 460 nm (blue) in HepG2 cells (AID 720687)
Method in brief: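 Blue-channel autofluorescence (Ex/Em 405/460 nm, triamterene-equivalent) was measured after 1 hr compound exposure at 37 C, 5% CO2. Cells were HepG2, plated overnight at 37 C in MEM plus 10% FBS.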

[9] = molecular target: Glucocorticoid receptor (Homo sapiens) (UniProt P04150); test: qHTS assay to identify small molecule agonists of the glucocorticoid receptor (GR) signaling pathway (AID 720691; active = well fitted activation curve with a large enough effect in the signal ratio in the repeat runs, not every such curve was filed as active; the % refers to the signal ratio; note: potency is the fitted concentration of half-maximal effect); details: GR-bla HeLa, beta-lactamase reporter ratio, 18 h; activation: at 62.4 µM (top of the series)
Sequence of Glucocorticoid receptor (Homo sapiens) (P04150 whole entry, looked up): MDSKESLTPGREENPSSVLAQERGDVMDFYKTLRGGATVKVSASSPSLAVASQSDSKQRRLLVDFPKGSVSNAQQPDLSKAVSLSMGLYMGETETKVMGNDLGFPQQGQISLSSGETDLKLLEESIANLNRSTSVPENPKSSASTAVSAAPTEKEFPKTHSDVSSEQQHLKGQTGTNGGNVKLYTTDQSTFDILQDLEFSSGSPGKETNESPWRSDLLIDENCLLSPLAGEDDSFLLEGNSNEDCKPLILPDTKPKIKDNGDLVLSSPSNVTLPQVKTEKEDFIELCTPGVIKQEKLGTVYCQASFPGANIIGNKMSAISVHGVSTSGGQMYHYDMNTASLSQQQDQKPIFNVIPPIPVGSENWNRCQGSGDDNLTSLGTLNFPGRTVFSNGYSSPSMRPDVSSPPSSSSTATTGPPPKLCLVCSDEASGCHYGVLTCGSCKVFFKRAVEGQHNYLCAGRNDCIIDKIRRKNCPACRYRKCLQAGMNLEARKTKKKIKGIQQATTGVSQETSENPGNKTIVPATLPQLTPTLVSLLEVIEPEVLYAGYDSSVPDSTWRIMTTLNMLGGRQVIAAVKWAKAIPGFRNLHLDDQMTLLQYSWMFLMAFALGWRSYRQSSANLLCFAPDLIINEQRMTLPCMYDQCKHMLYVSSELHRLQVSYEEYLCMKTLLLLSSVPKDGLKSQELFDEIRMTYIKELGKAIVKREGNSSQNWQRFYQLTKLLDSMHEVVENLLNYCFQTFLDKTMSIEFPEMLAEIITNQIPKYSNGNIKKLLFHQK
Method in brief: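 Compounds in DMSO, alongside positive controls, were added to GR-bla HeLa reporter cells and incubated 18 h at 37 C; GRE-driven beta-lactamase was detected by fluorescence after 2 h with FRET substrate at room temperature.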

[10] = qHTS assay to identify small molecule antagonists of the glucocorticoid receptor (GR) signaling pathway - cell viability counter screen (AID 720693); note: nearly all actives have a fitted effect of over 55% in size; note: potency is the fitted concentration of half-maximal effect
[11] = qHTS assay for identifying genotoxic compounds that show differential cytotoxicity against isogenic chicken DT40 cell lines with known DNA damage response pathways - Rad54/Ku70 mutant cell line (AID 743015); note: nearly all actives have a fitted effect of over 60% in size; note: potency is the fitted concentration of half-maximal effect
[12] = qHTS assay to identify small molecule antagonists of the androgen receptor (AR) signaling pathway - cell viability counter screen (AID 743033; note: nearly all actives have a fitted effect of over 45% in size; note: potency is the fitted concentration of half-maximal effect)
[13] = qHTS assay to identify small molecule antagonists of the androgen receptor (AR) signaling pathway using the MDA cell line - cell viability counter screen (AID 743041; note: nearly all actives have a fitted effect of over 45% in size; note: potency is the fitted concentration of half-maximal effect)
Method in brief: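 Using the breast carcinoma line MDA-kb2 AR-luc, test chemicals were co-incubated with R1881 for 16 h; CellTiter-Fluor reagent, added at 15.5 h, provided a fluorescence measure of live cells.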

[14] = qHTS assay for identifying genotoxic compounds that show differential cytotoxicity against isogenic chicken DT40 cell lines with known DNA damage response pathways - wild type cell line (AID 743012); note: nearly all actives have a fitted effect of over 60% in size; note: potency is the fitted concentration of half-maximal effect
Method in brief: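 Viability of DNA repair-proficient chicken DT40 cells was assessed by CellTiter-Glo luminescence following 40 h compound exposure at 37 C/5% CO2.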

[15] = qHTS assay for identifying genotoxic compounds that show differential cytotoxicity against isogenic chicken DT40 cell lines with known DNA damage response pathways - Rev3 mutant cell line (AID 743014); note: nearly all actives have a fitted effect of over 55% in size; note: potency is the fitted concentration of half-maximal effect
[16] = molecular target: Androgen receptor (Homo sapiens) (UniProt P10275); test: qHTS assay to identify small molecule antagonists of the androgen receptor (AR) signaling pathway (AID 743035; active = well fitted inhibition curve with a large enough effect in the signal ratio in the repeat runs, not every such curve was filed as active; the % refers to the signal ratio; note: potency is the fitted concentration of half-maximal effect)
Sequence of Androgen receptor (Homo sapiens) (P10275 whole entry, looked up): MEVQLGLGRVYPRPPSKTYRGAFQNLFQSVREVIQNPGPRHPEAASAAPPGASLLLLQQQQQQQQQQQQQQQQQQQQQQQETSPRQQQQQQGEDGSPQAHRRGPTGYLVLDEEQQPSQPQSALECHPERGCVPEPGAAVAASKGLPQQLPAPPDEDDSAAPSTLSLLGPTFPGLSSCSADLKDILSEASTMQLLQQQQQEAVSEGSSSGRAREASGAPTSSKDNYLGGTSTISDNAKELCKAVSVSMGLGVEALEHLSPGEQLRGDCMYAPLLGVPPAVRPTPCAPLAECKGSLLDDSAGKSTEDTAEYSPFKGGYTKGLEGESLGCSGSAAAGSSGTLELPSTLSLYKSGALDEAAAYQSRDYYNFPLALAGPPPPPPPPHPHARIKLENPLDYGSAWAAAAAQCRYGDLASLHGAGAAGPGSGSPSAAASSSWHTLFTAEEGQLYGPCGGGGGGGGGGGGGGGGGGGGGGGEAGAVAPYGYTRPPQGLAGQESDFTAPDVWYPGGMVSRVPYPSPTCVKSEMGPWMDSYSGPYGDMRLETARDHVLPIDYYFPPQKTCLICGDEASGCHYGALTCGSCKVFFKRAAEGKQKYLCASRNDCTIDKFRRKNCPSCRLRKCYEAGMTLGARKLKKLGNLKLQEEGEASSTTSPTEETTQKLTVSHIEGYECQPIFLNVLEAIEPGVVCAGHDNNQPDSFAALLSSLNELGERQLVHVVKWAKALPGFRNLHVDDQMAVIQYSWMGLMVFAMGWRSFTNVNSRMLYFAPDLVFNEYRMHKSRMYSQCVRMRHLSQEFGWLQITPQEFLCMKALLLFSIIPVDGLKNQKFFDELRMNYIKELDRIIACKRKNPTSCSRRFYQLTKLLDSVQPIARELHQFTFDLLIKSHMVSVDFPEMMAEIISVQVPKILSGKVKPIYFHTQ
Method in brief: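 Reporter HEK293 cells were exposed to compounds and R1881 overnight (16 h, 37C); beta-lactamase activity was then quantified by FRET fluorescence.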

[17] = molecular target: Androgen receptor (Homo sapiens) (UniProt P10275); test: qHTS assay to identify small molecule agonists of the androgen receptor (AR) signaling pathway (AID 743036; active = well fitted activation curve with a large enough effect in the signal ratio in the repeat runs, with a control signal flat, not every such curve was filed as active; the % refers to the signal ratio; note: potency is the fitted concentration of half-maximal effect)
Method in brief: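 Reporter line: GeneBLAzer AR-UAS-bla-GripTite (HEK293). Steps: plate cells, 4 h rest, add compounds, 16 h at 37C, add LiveBLAzer B/G substrate, 2 h at RT, read fluorescence.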

[18] = molecular target: Androgen receptor (Homo sapiens) (UniProt P10275); test: qHTS assay to identify small molecule agonists of the androgen receptor (AR) signaling pathway using the MDA cell line (AID 743040; note: nearly all actives have a fitted effect of over 20% in size; note: potency is the fitted concentration of half-maximal effect)
Method in brief: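 Stable MMTV-luciferase reporter in MDA-kb2 cells; note the promoter carries GR as well as AR response elements. 16 h compound treatment, 37C, 0% CO2; ONE-Glo luminescence endpoint.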

[19] = molecular target: Androgen receptor (Homo sapiens) (UniProt P10275); test: qHTS assay to identify small molecule antagonists of the androgen receptor (AR) signaling pathway using the MDA cell line (AID 743042; note: potency is the fitted concentration of half-maximal effect; nearly all actives have a fitted effect of over 55% in size)
Method in brief: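 Antagonist mode: compounds plus R1881 agonist added to MDA-kb2 AR-luc cells, incubated 16 h at 37C. Luciferase reporter luminescence quantified, with multiplexed CellTiter-Fluor readout for cell viability.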

Measured: Potency

C=C1CC2C3CCC4=CC(=O)C=C[C@]4(C)[C@@]3(F)[C@@H](O)C[C@]2(C)[C@@]1(O)C(=O)COC(C)=O (some centres not stated)
active: [9] 0.0151 µM
not listed: [14] | [15] | [16] | [17] | [18] | [19]
inactive: all other assays above

C#C[C@]1(O)CC[C@H]2[C@@H]3CCC4=C/C(=N/O)CC[C@@H]4[C@H]3CC[C@@]21CC
active: [14] 16.8 µM | [15] 23.7 µM | [11] 21.1 µM | [16] 26.8 µM | [17] 4.25 µM | [18] 0.0335 µM
not listed: [9] | [13] | [19]
inactive: all other assays above

CCNC(=O)[C@@H]1CCCN1C(=O)[C@H](CCCN=C(N)N)NC(=O)[C@H](CC(C)C)NC(=O)[C@@H](Cc1c[nH]c2ccccc12)NC(=O)[C@H](Cc1ccc(O)cc1)NC(=O)[C@H](CO)NC(=O)[C@H](Cc1c[nH]c2ccccc12)NC(=O)[C@H](Cc1cnc[nH]1)NC(=O)[C@@H]1CCC(=O)N1
active: [10] 19 µM | [14] 0.841 µM | [15] 1.19 µM | [11] 1.06 µM | [12] 23.9 µM | [13] 11.9 µM
not listed: [9] | [16] | [17] | [18] | [19]
inactive: all other assays above

CC(=O)N[C@@H](CC(=O)N[C@@H](CCC(=O)O)C(=O)O)C(=O)O
not listed: [9] | [16] | [17] | [18] | [19]
inactive: all other assays above

CO[C@H]1C[C@H](O[C@H]2[C@H](C)O[C@@H](O[C@@H]3/C(C)=C/C[C@@H]4C[C@@H](C[C@]5(C=C[C@H](C)[C@@H](C6CCCCC6)O5)O4)OC(=O)[C@@H]4C=C(C)[C@@H](O)[C@H]5OC/C(=C\C=C\[C@@H]3C)[C@]54O)C[C@@H]2OC)O[C@@H](C)[C@@H]1O
active: [10] 7.56 µM | [14] 5.31 µM | [15] 6.68 µM | [11] 5.96 µM
not listed: [9] | [16] | [17] | [18] | [19]
inactive: all other assays above

CN=C1C=CC(=C(c2ccc(N(C)C)cc2)c2ccc(N(C)C)cc2)C=C1
active: [10] 7.56 µM | [14] 0.531 µM | [15] 1.06 µM | [11] 0.75 µM | [12] 0.535 µM | [13] 7.5 µM | [19] 3.76 µM
not listed: [9] | [16] | [17]
inactive: all other assays above

CN1CCC(CN2c3ccccc3Sc3ccccc32)C1 (configuration not stated)
active: [14] 5.96 µM | [15] 4.22 µM | [11] 5.96 µM
not listed: [9] | [16] | [19]
inactive: all other assays above

CO[C@@H]1[C@@H](O[C@@H]2O[C@H](C)[C@@H](O[C@H]3C[C@@](C)(O)[C@@H](OC(=O)CC(C)C)[C@H](C)O3)[C@H](N(C)C)[C@H]2O)[C@@H](CC=O)C[C@@H](C)C(=O)/C=C/C2OC2C[C@@H](C)OC(=O)C[C@H]1OC(C)=O (some centres not stated)
active: [14] 3.35 µM | [15] 5.31 µM | [11] 5.31 µM
not listed: [9] | [13] | [16] | [17] | [19]
inactive: all other assays above

O=C(Nc1ccc(Br)cc1)c1cc(Br)c(Br)s1
active: [10] 21.3 µM | [14] 26.6 µM | [15] 33.5 µM | [11] 26.6 µM | [12] 21.3 µM
not listed: [9] | [16] | [17] | [18] | [19]
inactive: all other assays above

C[C@H](N)C(=O)N[C@@H](C)P(=O)(O)O
not listed: [9] | [16] | [17] | [18] | [19]
inactive: all other assays above

OC1OC[C@@H](O)[C@H](O)[C@@H]1O (some centres not stated)
not listed: [9] | [16] | [17] | [18] | [19]
inactive: all other assays above

Cc1cccc(Nc2ncccc2C(=O)O)c1C
not listed: [9] | [16] | [17] | [18] | [19]
inactive: all other assays above

Nc1nc2[nH]cc(CCc3ccc(C(=O)N[C@@H](CCC(=O)O)C(=O)O)cc3)c2c(=O)[nH]1
active: [14] 0.0266 µM | [15] 0.0119 µM | [11] 0.0106 µM
not listed: [9] | [16] | [17] | [18] | [19]
inactive: all other assays above
